CHX counter: Cycloheximide Counterscreen for Small Molecule Inhibitors of Shiga Toxin | cell reporter, cycloheximide protein synthesis inhibition counterscreen | max response, % | 300,000 compounds, 12% hits | AID 2314, 2010; in the data active = max response mostly above about 13%, no sharp cut-off; inactive = mostly below about 14%; note: read at 38.3 µM for the half of the compounds with a filed dose
HCMV antiviral: qHTS Assay for inhibitors of the human cytomegalovirus (HCMV); HFF cells, HCMV-luciferase reporter, 72 h; hits give low values; 410,000 compounds, 4.5% hits; activity change, negative = inhibition, % at 57.5 µM; in the data active = activity change below about -60%; inconclusive = no clear call, values can overlap the other calls; inactive = above about -39%
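Two compound doses tested in HFFs infected with HCMV-luciferase, MOI 1 PFU/cell, 72 h at 37C. Lysate luminescence read with OneGlo; data normalized against buffer-only and 10uM Salinomycin inhibitor controls.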
Pf growth 48h: Primary qHTS for delayed death inhibitors of the malarial parasite plastid, 48 hour incubation. P. falciparum luciferase growth in erythrocytes, 48 h. Potency, µM (top dose mostly 28.7 µM), most hits filed as inhibitors. 310,000 compounds, 5.9% hits. AID 504832, 2011
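First compound was added to culture medium, then infected red cells at 0.1% parasitemia and 2% hematocrit (final). After incubation at 37 C under 5% CO2, luciferase detection reagent was dispensed and light output recorded.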
Pf growth 96h: Primary qHTS for delayed death inhibitors of the malarial parasite plastid, 96 hour incubation | 320,000 compounds, 6.9% hits | P. falciparum luciferase reporter growth, 96 h | AID 504834, 2011 | Potency, µM (series often up to 28.7 µM), usual class: inhibitors
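Two-generation exposure (96 h) targets delayed-death phenotype. Reporter parasites carrying integrated firefly luciferase, in red cells at 2% hematocrit and 0.05% parasitemia final, kept at 37 C, 5% CO2; luminescence loss indicates inhibition.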
Shiga toxin inh: A qHTS for Small Molecule Inhibitors of Shiga Toxin | Vero cells, Shiga toxin protein synthesis inhibition reporter | inhibition, % at 38.7 µM | 290,000 compounds, 9.2% hits | AID 2315, 2010; in the data active = inhibition mostly above about 28%, no sharp cut-off; inactive = mostly below about 43%
Large screens that a line does not name were inactive; ! = not confirmed by another sample. The list is not random: actives were taken first. Their share in the collection is about 20%. Unless noted, calls come from the whole dose curve; as a rule, active = well fitted inhibition curve with a large enough effect; inconclusive = small, poorly fitted or top-dose-only effect, or another doubt; inactive = no such curve, though single readings can be large or run the other way.

Cc1ccc(-c2csc3ncnc(NCCC(=O)O)c23)cc1C	none
Cc1oc2c(CN3CCCCC3)c(O)ccc2c(=O)c1-c1ccc(Br)cc1	Pf growth 48h inconclusive, Pf growth 96h 1.2µM
Cc1cc(NC(=O)c2cccc(Cl)c2)n[nH]1	none (no result: CHX counter, Shiga toxin inh)
CCC(=O)N1CCc2cc(Br)cc(S(=O)(=O)NCCc3ccccc3)c21	none (no result: CHX counter, Pf growth 48h, Pf growth 96h, Shiga toxin inh)
O=C(NC(N1CCOCC1)C(Cl)(Cl)Cl)c1ccc(Br)cc1 (stereo not given)	none
COc1cc(C(=S)N2CCN(C(c3ccccc3)c3ccccc3)CC2)cc(OC)c1O	Pf growth 48h inconclusive
CCOC(=O)c1ccc(N2C(=O)c3[nH]nc(-c4ccccc4)c3C2c2ccc(CC)cc2)cc1 (stereo not given)	HCMV antiviral -105 (no result: CHX counter, Pf growth 48h, Pf growth 96h, Shiga toxin inh)
O=C(CN1CCN(c2ccccc2O)CC1)Nc1ccc2c(c1)OCCCO2	Pf growth 48h 13µM (no result: CHX counter, Shiga toxin inh)
CCOC(=O)c1ccc2[nH]c(CSc3nnc(-c4cccc(F)c4)n3C)cc(=O)c2c1	none (no result: CHX counter, Pf growth 48h, Pf growth 96h, Shiga toxin inh)
Cc1ccc(CNC(=O)Nc2cccs2)cc1	CHX counter 50, Shiga toxin inh 51
Cc1cc(C)cc(NC(=O)C2C3C=CC4(O3)C2C(=O)N(CCN2CCCCC2)C4C(=O)NC2CCCCC2)c1 (stereo not given)	Pf growth 48h inconclusive, Pf growth 96h 10.4µM
Cc1ccnc(N(C(=O)Nc2ccccc2)C2=NCC(C)(C)S2)c1	CHX counter 43, Shiga toxin inh 59
COc1ccc(N=C2NC(=O)/C(=C\c3ccco3)S2)cc1	CHX counter 23, HCMV antiviral inconclusive, Pf growth 48h inconclusive, Shiga toxin inh 66
Cc1ccc(S(=O)(=O)N(Cc2cc3cc4c(cc3[nH]c2=O)OCCO4)CC2CCCO2)cc1 (stereo not given)	none
O=C(NCc1ccncc1)Nc1cccc(Cl)c1	CHX counter 16 (no result: Pf growth 96h)
O=C(CCc1c[nH]c2ccccc12)NCc1ccc2c(c1)OCO2	none
COc1ccc(OC)c(CN2CCN(C(=O)c3cc(S(=O)(=O)Nc4ccccc4OC)ccc3C)CC2)c1	Pf growth 48h inconclusive, Pf growth 96h 3.29µM
CC1CCN(CCCNC(=O)C2CC(=O)N(C3CCCCCC3)C2)CC1 (stereo not given)	none
COc1ccc(CN2C3CCCC2CC(NC(=O)Nc2ccccc2)C3)cc1 (stereo not given)	Pf growth 48h 10.4µM, Pf growth 96h inconclusive
CCOc1ccc(NC(=S)NNC(=O)c2cc(Br)ccc2Cl)cc1	none
COC(=O)c1c(NC(=O)C2COc3ccccc3O2)sc2c1CCN(Cc1ccccc1)C2 (stereo not given)	HCMV antiviral inconclusive, Pf growth 48h 5.22µM, Pf growth 96h inconclusive
C=C(C)CSc1nc2sc3c(c2c(=O)n1-c1ccccc1)CCN(C)C3	Pf growth 48h 1.5µM, Pf growth 96h 0.83µM
O=C(CN1CCN(c2cccc(Cl)c2)CC1)NCc1ccccc1	Pf growth 96h 10.4µM
Cc1nc2ccccn2c(=O)c1CCN1CCC(C(=O)c2ccc(F)cc2)CC1	Pf growth 48h inconclusive, Pf growth 96h 11µM
NS(=O)(=O)c1ccc(NC(=O)c2cc(-c3cc(Cl)ccc3O)n[nH]2)cc1	HCMV antiviral inconclusive, Pf growth 48h inconclusive, Pf growth 96h inconclusive
CCC1Oc2ccccc2N(CC(=O)NC2CCCCC2)C1=O (stereo not given)	none
O=C(Nc1ccc2c(c1)CCC2)c1cccc(OC(F)F)c1	none (no result: CHX counter, Pf growth 48h, Pf growth 96h, Shiga toxin inh)
CCOc1ccc(CCNC(=O)c2cc(=O)[nH]c3ccc(S(=O)(=O)N4CCCCC4C)cc23)cc1OCC (stereo not given)	none (no result: CHX counter, Pf growth 48h, Pf growth 96h, Shiga toxin inh)
COCC(=O)Nc1nc(-c2ccc([N+](=O)[O-])cc2)cs1	HCMV antiviral -88.5
CCc1ccc(C2=NN(CCC(=O)NCCc3ccccc3)C(=O)CC2)cc1	none (no result: CHX counter, Pf growth 48h, Pf growth 96h, Shiga toxin inh)
COc1ccc(NC(=O)C2CCN(S(=O)(=O)c3ccc4c(c3)NC(=O)C(C)S4)CC2)cc1 (stereo not given)	HCMV antiviral inconclusive, Pf growth 48h 9.3µM
CC1(C)C2CC=C(/C=N/NC(=S)NCCc3ccccc3)C1C2 (stereo not given)	CHX counter 17, Pf growth 48h inconclusive, Pf growth 96h 1.5µM
CC1(C)CC(=O)C(C(c2ccc3c(c2)OCO3)C2C(=O)CC(C)(C)CC2=O)C(=O)C1	none (no result: CHX counter, Pf growth 48h, Pf growth 96h, Shiga toxin inh)
COc1cc(C2CC(=O)Oc3c(C(CCN4CCN(c5ccccc5)CC4)c4ccc(N(C)C)cc4)c(OC)cc(OC)c32)cc(OC)c1OC (stereo not given)	Pf growth 48h 4.1µM, Pf growth 96h 4.1µM
CC1CC(C)CN(S(=O)(=O)c2ccc(C(=O)NCc3ccco3)cc2)C1 (stereo not given)	Pf growth 48h inconclusive, Pf growth 96h 8.3µM
CCC(C)c1c(N)n(S(=O)(=O)c2ccc(C)cc2)oc1=O (stereo not given)	none (no result: CHX counter, Pf growth 48h, Pf growth 96h, Shiga toxin inh)
O=C(CCS(=O)(=O)c1ccccc1)N1CCOCC1	CHX counter 31
O=C(c1ccc(S(=O)(=O)N2CCCC2)cc1)N1CCCCCC1	HCMV antiviral inconclusive, Pf growth 48h inconclusive
O=C(OCCN1CCCCC1)c1c[nH]c2ccccc12	none (no result: CHX counter, Shiga toxin inh)
Cc1ccc[n+](-c2nc([O-])sc2C=O)c1	none
CC1=NN(C(N)=S)C(=O)C1N=Nc1cccc(C)c1 (stereo not given)	CHX counter 21.6, Pf growth 48h 11.7µM, Pf growth 96h inconclusive
Cc1ccc(NC(=O)Cn2c(=O)n(CCCCC(=O)NCc3ccc4c(c3)OCO4)c(=O)c3ccccc32)cc1	none (no result: CHX counter, Pf growth 48h, Pf growth 96h, Shiga toxin inh)
N#C/C(=C/c1ccncc1)c1nc2ccccc2c(=O)[nH]1	HCMV antiviral inconclusive, Pf growth 48h inconclusive, Pf growth 96h inconclusive
COc1ccc2nc(-n3c(C)ccc3C)sc2c1	CHX counter 22.4, Shiga toxin inh 77.4 (no result: Pf growth 96h)
NS(=O)(=O)c1ccc(NC(=O)CSc2nc3c(c(=O)[nH]2)CCCC3)cc1	none
Cc1cccc(CN2C(=O)c3ccccc3Sc3ccc(C(=O)NCCCN4CCOCC4)cc32)c1	HCMV antiviral -64!, Pf growth 48h inconclusive, Pf growth 96h inconclusive
COc1cccc(/C=C/C(=O)OCC(=O)c2ccc3c(c2)NC(=O)CO3)c1	Pf growth 96h inconclusive (no result: CHX counter, Shiga toxin inh)
O=C(CC(c1ccccc1)c1cc(Br)ccc1O)NCCN1CCOCC1 (stereo not given)	Pf growth 48h inconclusive
COc1ccc(OC)c(N2C(=O)C(Cl)=C(N3CCCCC3)C2=O)c1	none
Cc1cccn2c(=O)cc(COc3ccc(NC(=O)C(C)Oc4ccccc4)cc3)nc12 (stereo not given)	none (no result: CHX counter, Pf growth 48h, Pf growth 96h, Shiga toxin inh)
CCc1ccc(Nc2nc3ccccc3c3nnc(C)n23)cc1	none (no result: CHX counter, Pf growth 48h, Pf growth 96h, Shiga toxin inh)
CC(=O)Nc1ccc(NC(=O)CSc2nc(N)c(NC(=O)c3ccccc3F)c(=O)[nH]2)cc1	Pf growth 48h inconclusive, Pf growth 96h 11.7µM
CSc1nc(N)c2c(n1)N(C)C=NS2(=O)=O	none (no result: CHX counter, Pf growth 48h, Pf growth 96h, Shiga toxin inh)
CCCCNC(=O)Nc1ccc(C(O)(C(=O)OC)C(F)(F)F)cc1 (stereo not given)	none
Cc1oncc1C(=O)Nc1ccc2ccccc2c1	CHX counter 34, Shiga toxin inh 89
Cc1ccc2c(c1)NC(c1cccnc1)=NC(c1ccc(F)cc1)=N2	none (no result: CHX counter, Pf growth 48h, Pf growth 96h, Shiga toxin inh)
N=c1ccn(Cc2c(Cl)cccc2Cl)cc1	HCMV antiviral -78, Pf growth 48h inconclusive, Pf growth 96h inconclusive
Cc1ccc(S(=O)(=O)c2nc(-c3ccccc3)oc2SCC(=O)NCC2CCCO2)cc1 (stereo not given)	HCMV antiviral inconclusive, Pf growth 48h 10.4µM, Pf growth 96h 11.7µM
Cc1ccc(NC(=O)CN2CCN(S(=O)(=O)c3ccc(C(C)C)cc3)CC2)cc1F	none (no result: CHX counter, Pf growth 48h, Pf growth 96h, Shiga toxin inh)
CCCCCN(C(=O)CCC(=O)OCCOc1cccc(Cl)c1)c1c(N)n(CCCC)c(=O)[nH]c1=O	Pf growth 48h inconclusive (no result: CHX counter, Shiga toxin inh)
CCCCN(Cc1ccco1)S(=O)(=O)c1csc(C(N)=O)c1	Pf growth 96h 9.3µM
CCN(c1ccccc1)S(=O)(=O)c1ccc(NN)nc1	Pf growth 48h 13µM, Pf growth 96h inconclusive (no result: CHX counter, Shiga toxin inh)
CCOC(=O)C1CCN(C(=O)CNC(=O)c2nn(-c3ccc(OC)cc3)c(=O)c3ccccc23)CC1	CHX counter 27, Pf growth 48h inconclusive, Pf growth 96h inconclusive
CCOC(=O)c1cc2c(=O)n3cccc(C)c3nc2n(CCOC)c1=NC(C)=O	Pf growth 48h inconclusive, Pf growth 96h 6.57µM

Screening results deposited in PubChem by National Center for Advancing Translational Sciences (NCATS).
